In PubChem BioAssay:
Calls of active or inactive are those of the source.

What was measured:
[1] = target: Albumin (Bos taurus) (UniProt P02769); assay: bovine serum albumin binders on microarray, profiling panel, artefact control for SMM control protein annotation, biochemical, small-molecule microarray, Alexa647 label, 635/667 nm fluorescence (AID 1118); details: BSA-A647 binding, fluorescence 635 nm, higher = more signal;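 further: score merges 667 nm emission intensity and signal-to-noise per printed compound spot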
Sequence of Albumin (Bos taurus) (P02769 whole entry, looked up): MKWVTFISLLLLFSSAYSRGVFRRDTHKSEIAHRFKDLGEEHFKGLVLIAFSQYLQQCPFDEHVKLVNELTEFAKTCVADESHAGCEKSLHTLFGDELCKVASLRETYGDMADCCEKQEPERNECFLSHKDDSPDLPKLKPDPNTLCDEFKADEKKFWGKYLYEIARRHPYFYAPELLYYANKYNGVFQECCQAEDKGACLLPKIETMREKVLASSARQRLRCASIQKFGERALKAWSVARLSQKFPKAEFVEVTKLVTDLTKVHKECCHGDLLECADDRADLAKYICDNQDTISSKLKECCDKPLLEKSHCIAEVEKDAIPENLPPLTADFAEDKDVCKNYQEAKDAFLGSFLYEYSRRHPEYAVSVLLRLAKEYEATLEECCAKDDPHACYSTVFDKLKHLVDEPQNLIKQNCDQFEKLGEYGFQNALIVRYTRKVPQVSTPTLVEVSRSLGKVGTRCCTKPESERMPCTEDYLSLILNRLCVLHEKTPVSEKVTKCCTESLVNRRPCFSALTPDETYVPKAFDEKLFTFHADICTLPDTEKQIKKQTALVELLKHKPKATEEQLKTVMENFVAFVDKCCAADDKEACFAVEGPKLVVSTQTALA

[2] = small-molecule microarray binders of probe aXIP, primary screen, biochemical, NeuroSMM set, 635/667 nm fluorescence (AID 1119); details: higher = more signal, called active from +8 up or from −8 down;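 further: probe is the protein aXip251-270 applied at 1 µg/mL to compound-printed slides; binding of probe to printed compounds measured as 667 nm fluorescence plus signal to noise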
[3] = small-molecule binders of probe aNOTCH3, primary screen, biochemical, small-molecule microarray, 635/667 nm fluorescence (AID 1120); details: higher = more signal;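 further: probe is a biotin-tagged antibody raised against NOTCH3 rather than NOTCH3 protein; score merges spot fluorescence near 667 nm with spot signal to noise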
[4] = small-molecule binders of probe aNOTCH2, primary screen, biochemical, small-molecule microarray, 635/667 nm fluorescence (AID 1121); details: higher = more signal;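 further: score merges feature fluorescence read at 667 nm with its signal to noise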
[5] = target: Carbonic anhydrase 2 (Homo sapiens) (UniProt P00918); assay: CAII small-molecule binders, profiling panel, biochemical, small-molecule microarray, Alexa647-labelled CAII (AID 1122); details: CAII-A647 binding fluorescence, higher = more signal
[6] = COS7 lysate on small-molecule microarray, probe aHis, 635 nm (AID 1123); details: COS7 cell lysate, fluorescence, higher = more signal;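 further: z-score combines 667nm fluorescence intensity with signal-to-noise per printed compound spot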
[7] = compound binding in COS7 lysate, probe aLAP1, primary screen, cell lysate, small-molecule microarray (AID 1124); details: probe aLAP1, fluorescence, higher = more signal;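 further: lysate comes from COS7 cells expressing LAP1 and is applied at 0.3 µg/mL; score merges spot fluorescence near 667 nm with signal-to-noise over triplicate slides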
[8] = system: Sam68 (KHDRBS1); assay: Sam68 small-molecule binders, primary screen, biochemical, small-molecule microarray, 635 nm fluorescence (AID 1125); details: small-molecule microarray binding, higher = more signal;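 further: score merges 667 nm channel intensity with signal to noise over triplicate slides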
[9] = system: Chordin-like protein 2 (CHRDL2); assay: CHRDL2 small-molecule binders, primary screen, biochemical, small-molecule microarray, 635 nm fluorescence (AID 1126); details: small-molecule microarray binding, fluorescence 635 nm; higher = more signal;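 further: printed compound slides probed with Chrdl2 protein at 4 µg/mL for 1 h at 4 C; score merges 667 nm emission intensity with signal to noise over three replicate slides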
[10] = target: Concanavalin-A (Canavalia ensiformis) (UniProt P02866); assay: ConA small-molecule binders, primary screen, artefact control for SMM control protein annotation, biochemical, small-molecule microarray, Alexa647 label, 635 nm (AID 1127); details: ConA-A647 binding fluorescence, higher = more signal;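 further: z combines 667 nm emission intensity with signal-to-noise across three replicate slides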
Sequence of Concanavalin-A (Canavalia ensiformis) (P02866 whole entry, looked up): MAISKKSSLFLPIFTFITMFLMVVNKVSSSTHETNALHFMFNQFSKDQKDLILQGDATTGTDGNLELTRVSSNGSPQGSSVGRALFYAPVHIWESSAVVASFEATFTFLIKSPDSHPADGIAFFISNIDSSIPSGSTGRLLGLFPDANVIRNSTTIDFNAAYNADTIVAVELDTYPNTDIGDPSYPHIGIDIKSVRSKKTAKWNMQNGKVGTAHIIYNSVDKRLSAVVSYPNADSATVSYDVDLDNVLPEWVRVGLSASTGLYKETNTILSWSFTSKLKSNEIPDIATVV

[11] = anti-His antibody binders, primary screen, artefact control for SMM control protein annotation, biochemical, small-molecule microarray, 635 nm fluorescence (AID 1128); details: anti-His Alexa647 antibody binding, higher = more signal;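 further: score merges feature fluorescence with signal-to-noise for each printed compound spot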
[12] = system: Human papillomavirus type 1a E7 protein (residues 1-88); assay: HPV1a E7 small-molecule binders, primary screen, biochemical, small-molecule microarray, residues 1-88, 635 nm (AID 1129); details: small-molecule microarray binding, fluorescence 635 nm; higher = more signal
[13] = target: Focal adhesion kinase 1 (Homo sapiens) (UniProt Q05397); assay: small-molecule microarray binders of FAK, primary screen, biochemical, 635/667 nm fluorescence, BSA, DTT (AID 1130); details: PTK2 binding, 635 nm fluorescence, higher = more signal;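 further: composite of spot emission at 667 nm and signal to noise over triplicate slides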
Sequence of Focal adhesion kinase 1 (Homo sapiens) (Q05397 whole entry, looked up): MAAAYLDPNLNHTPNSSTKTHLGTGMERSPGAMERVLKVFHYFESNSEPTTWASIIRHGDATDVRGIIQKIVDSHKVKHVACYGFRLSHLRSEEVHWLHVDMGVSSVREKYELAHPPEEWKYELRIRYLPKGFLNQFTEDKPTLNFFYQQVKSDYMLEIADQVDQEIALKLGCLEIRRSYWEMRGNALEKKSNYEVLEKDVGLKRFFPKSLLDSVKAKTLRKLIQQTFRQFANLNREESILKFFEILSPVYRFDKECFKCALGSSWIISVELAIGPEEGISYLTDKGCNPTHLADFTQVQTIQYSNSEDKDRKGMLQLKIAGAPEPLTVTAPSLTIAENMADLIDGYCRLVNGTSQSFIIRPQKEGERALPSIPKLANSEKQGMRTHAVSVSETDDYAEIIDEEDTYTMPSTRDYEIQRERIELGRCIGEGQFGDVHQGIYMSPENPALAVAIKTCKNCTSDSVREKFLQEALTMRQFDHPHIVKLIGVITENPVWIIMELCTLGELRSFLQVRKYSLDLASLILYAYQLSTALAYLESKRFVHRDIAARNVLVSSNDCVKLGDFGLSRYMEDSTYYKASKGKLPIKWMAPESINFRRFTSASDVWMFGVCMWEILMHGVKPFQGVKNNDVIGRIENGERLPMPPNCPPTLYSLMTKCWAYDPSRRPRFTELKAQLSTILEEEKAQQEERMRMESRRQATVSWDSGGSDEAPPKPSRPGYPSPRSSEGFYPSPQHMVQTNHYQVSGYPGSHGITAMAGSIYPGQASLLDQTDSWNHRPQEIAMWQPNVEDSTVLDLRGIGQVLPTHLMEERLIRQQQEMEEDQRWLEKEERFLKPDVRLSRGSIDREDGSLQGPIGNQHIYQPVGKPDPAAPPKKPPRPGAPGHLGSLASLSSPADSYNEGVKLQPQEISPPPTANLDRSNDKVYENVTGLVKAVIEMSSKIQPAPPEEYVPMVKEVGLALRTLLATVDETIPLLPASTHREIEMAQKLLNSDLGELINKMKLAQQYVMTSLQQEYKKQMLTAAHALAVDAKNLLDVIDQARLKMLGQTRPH

[14] = system: Fibrinogen (Alexa647-labelled); assay: fibrinogen binders on compound microarrays, profiling panel, artefact control for SMM control-protein annotation, biochemical, small-molecule microarray, 635/667 nm fluorescence (AID 1131); details: fibrinogen-A647 binding fluorescence, higher = more signal;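 further: z-score merges 667 nm fluorescence with per-spot signal-to-noise over triplicate slides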
[15] = target: Follistatin (Homo sapiens) (UniProt P19883); assay: follistatin binders on small-molecule microarrays, primary screen, biochemical, small-molecule microarray, 635/667 nm fluorescence (AID 1132); details: FST binding, 635 nm fluorescence, higher = more signal
Sequence of Follistatin (Homo sapiens) (P19883 whole entry, looked up): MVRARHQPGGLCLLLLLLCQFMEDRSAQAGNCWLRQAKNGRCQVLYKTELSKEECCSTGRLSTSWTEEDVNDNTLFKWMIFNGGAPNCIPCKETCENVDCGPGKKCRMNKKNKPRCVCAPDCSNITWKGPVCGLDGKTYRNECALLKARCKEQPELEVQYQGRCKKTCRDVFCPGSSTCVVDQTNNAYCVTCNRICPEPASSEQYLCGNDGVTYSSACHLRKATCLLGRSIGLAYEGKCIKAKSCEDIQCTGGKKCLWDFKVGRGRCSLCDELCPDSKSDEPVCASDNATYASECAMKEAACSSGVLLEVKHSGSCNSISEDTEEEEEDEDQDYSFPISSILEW

[16] = target: Fibroblast growth factor 2 (Homo sapiens) (UniProt P09038); assay: FGF2 binders on small-molecule microarrays, primary screen, biochemical, small-molecule microarray, 635/667 nm fluorescence (AID 1133); details: small-molecule microarray binding, FGF2, fluorescence 635/667; higher = more signal
Sequence of Fibroblast growth factor 2 (Homo sapiens) (P09038 whole entry, looked up): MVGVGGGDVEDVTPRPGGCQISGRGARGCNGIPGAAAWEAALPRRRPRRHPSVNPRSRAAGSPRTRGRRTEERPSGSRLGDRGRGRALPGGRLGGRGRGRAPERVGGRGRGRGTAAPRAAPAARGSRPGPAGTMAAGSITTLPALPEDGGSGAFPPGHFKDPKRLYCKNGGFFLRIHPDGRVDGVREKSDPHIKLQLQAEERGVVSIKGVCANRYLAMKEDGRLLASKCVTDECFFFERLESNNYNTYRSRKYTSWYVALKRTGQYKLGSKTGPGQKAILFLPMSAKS

[17] = mitochondrial membrane potential change in A549 cells, profiling panel, cell-based, JC-1 fluorescence, basal, 24 h, 100 nL (AID 1138); details: higher = more signal;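 further: A549 lung adenocarcinoma cells under basal conditions with no added stimulus; test concentration not given here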
[18] = system: Lefty1; assay: Lefty1 binders on small-molecule microarrays, primary screen, biochemical, small-molecule microarray, 635/667 nm fluorescence (AID 1139); details: small-molecule microarray binding, fluorescence 635/667; higher = more signal
[19] = system: wheat germ agglutinin (Triticum aestivum), Alexa647-labelled; assay: wheat germ agglutinin binders on compound microarrays, profiling panel, artefact control for SMM control-protein annotation, biochemical, small-molecule microarray, 635/667 nm fluorescence (AID 1140); details: WGA-A647 binding, 635 nm fluorescence, higher = more signal;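 further: score merges 667 nm feature emission with signal to noise over triplicate slides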
[20] = target: Luciferin 4-monooxygenase (Photinus pyralis) (UniProt P08659); assay: firefly luciferase enzyme inhibitors, primary screen, biochemical, luminescence, purified enzyme, 2006 set (AID 1141); details: SteadyGlo luminescence, 30 min, higher = more signal, called active from +8 up or from −8 down;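 further: cell-free assay with purified firefly luciferase at 100 ng per well in PBS; test concentration not given here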
Sequence of Luciferin 4-monooxygenase (Photinus pyralis) (P08659 whole entry, looked up): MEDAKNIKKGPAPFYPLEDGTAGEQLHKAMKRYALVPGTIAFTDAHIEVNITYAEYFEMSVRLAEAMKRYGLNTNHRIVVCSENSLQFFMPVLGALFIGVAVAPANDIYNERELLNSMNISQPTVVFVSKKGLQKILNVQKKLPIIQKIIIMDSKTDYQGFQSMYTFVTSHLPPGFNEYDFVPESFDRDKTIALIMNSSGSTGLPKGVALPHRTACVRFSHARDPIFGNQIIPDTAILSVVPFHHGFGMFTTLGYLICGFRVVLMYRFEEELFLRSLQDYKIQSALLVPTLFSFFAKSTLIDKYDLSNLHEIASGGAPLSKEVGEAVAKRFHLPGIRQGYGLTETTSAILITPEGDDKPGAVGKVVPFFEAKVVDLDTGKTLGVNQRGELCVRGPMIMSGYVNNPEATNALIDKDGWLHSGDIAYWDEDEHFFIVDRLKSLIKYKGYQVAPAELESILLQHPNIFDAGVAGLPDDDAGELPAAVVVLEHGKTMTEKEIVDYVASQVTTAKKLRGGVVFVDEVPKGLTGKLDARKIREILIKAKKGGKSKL

Row | Compound | composite z-score [1] | composite Z-score [2] | composite z-score [3] | composite z-score [4] | composite z-score [5] | composite z-score [6] | composite z-score [7] | composite z-score [8] | composite z-score [9] | composite z-score [10] | composite z-score [11] | composite z-score [12] | composite z-score [13] | composite z-score [14] | composite z-score [15] | composite z-score [16] | z-score [17] | composite z-score [18] | composite z-score [19] | z-score [20]
1 | CCOC(=O)C[C@H]1[C@H](OC(=O)c2ccc(-c3ccccc3)cc2)[C@@H](NC(=O)c2ccccc2)c2cc(OCCCO)ccc2N1C(=O)c1ccccc1 | 0.842 | 0.0948 (inactive) | 0.0162 | -0.0232 | 0.395 | 1.67 | 0.658 | 1.33 | -0.519 | 0.818 | 0.698 | 0.925 | 0.372 | 0.851 | -0.129 | 0.253 | 2.3 | -0.0764 | 0.646 | -0.517 (inactive)
2 | C=CCN1C(=O)[C@]2(O[C@H](CCn3cc([C@H](O)c4ccccc4)nn3)[C@@H]([Si](C)(C)c3ccc(OC)cc3)[C@@H]2C)c2cc(N3CCOC3=O)ccc21 | 0.318 | 0.2 (inactive) | -0.272 | -0.201 | 0.521 | 0.8 | 0.0004 | 0.745 | -0.526 | 0.804 | 1.13 | 1.13 | 0.783 | 0.811 | -0.447 | -0.408 | 1.89 | -0.351 | 0.514 | -0.678 (inactive)
3 | CC(C)(C)OC(=O)CC[C@]1(C(=O)NCc2ccccc2)N=C(c2ccc(OCCCO)cc2)O[C@H]1c1ccccc1N=[N+]=[N-] | 1 | -0.286 (inactive) | 0.197 | 0.0272 | 0.498 | 2.97 | 0.521 | 1.34 | -0.0443 | 1.16 | 2.59 | 1.25 | 0.245 | 1.01 | 1.42 | 1.3 | 0.566 | 0.459 | 1.42 | -9.8 (active)
4 | [N-]=[N+]=NCc1ccccc1C[C@@]1(C(=O)O)N=C(c2ccc(OCCCO)cc2)O[C@@H]1c1ccccc1 | 0.433 | 0.114 (inactive) | -0.133 | 0.0278 | 0.658 | 1.53 | 1.48 | 0.782 | -1.24 | 0.933 | 0.822 | 0.998 | 0.829 | 0.808 | 0.322 | -0.41 | 1.34 | -0.771 | 1.1 | -1.05 (inactive)
5 | C=C[C@H](OC)[C@@H](OC(=O)Nc1ccc(OC)cc1)c1ccc(OC)c(O)c1 | -2.02 | -0.403 (inactive) | -0.374 | -0.181 | 0.633 | -0.844 | 0.0191 | -0.667 | -2.31 | -2.17 | -1.22 | -1.3 | 0.7 | -2.93 | -0.823 | -1.23 | 1.19 | -1.75 | -2.18 | -1.67 (inactive)
6 | C#CCOc1ccc(C[C@H]2C(=O)O[C@H](Cc3ccccc3)[C@H](/C=C/C3CC3)N2CC#C)cc1 | -0.0855 | 0.319 (inactive) | -0.165 | -0.172 | 0.643 | -0.104 | 0.0683 | -0.0391 | 0.445 | -0.224 | -0.146 | 0.128 | 0.386 | 0.273 | -0.322 | -0.349 | 4.32 | -0.433 | -0.311 | -0.968 (inactive)
7 | NCCCCCNC(=O)[C@H]1C[C@H]2C(=O)NCC(=O)N2[C@H]1c1ccc(O)cc1 | 1.06 | 0.696 (inactive) | 0.0596 | -0.105 | 0.685 | 1.08 | 0.521 | 1.29 | 1.14 | 1.22 | 2.54 | 1.19 | 0.366 | 0.97 | 1.48 | 1.75 | 0.68 | 1.69 | 1.3 | -1.04 (inactive)
8 | O=C(O)[C@H]1C[C@H]2C(=O)NCC(=O)N2[C@H]1c1cccc(OCCO)c1 | -0.542 | 0.0953 (inactive) | 0.173 | -0.126 | 0.502 | 0.787 | -0.156 | 0.89 | 0.0805 | 1.09 | 1.48 | 0.221 | 0.457 | 0.742 | 1.27 | 0.161 | 1.14 | -0.13 | 0.655 | -1.6 (inactive)
9 | CCCCC(=C=CC[C@@H](O)c1ccc(OCCO)cc1)C[C@@H](O)c1cc(Cl)cc(Cl)c1O | 0.645 | 0.0371 (inactive) | 0.151 | -0.048 | 0.674 | 0.886 | 0.673 | 0.661 | -0.101 | 0.486 | 0.155 | 0.597 | 0.507 | 0.556 | 0.63 | 0.594 | 1.28 | 0.255 | 1.21 | -3.02 (inactive)
10 | C[N+](C)(C)CCCC[C@@H]1NC(=O)[C@@H]2C[C@H](C(=O)NCCCCCNC(=O)CS)[C@H](c3ccc(O)cc3)N2C1=O | -0.172 | -0.419 (inactive) | -0.152 | -0.179 | 0.728 | 1.05 | 0.453 | 0.245 | -0.479 | 1.12 | 1.6 | 0.076 | -0.0206 | 0.141 | 1.46 | 1.19 | 1.52 | 1.02 | 0.477 | -0.703 (inactive)
11 | COc1ccc(C(=O)Nc2cccc(CN3C(=O)[C@@]4(O[C@@H](CCO)[C@H]([Si](C)(C)c5ccc(OC)cc5)[C@H]4C)c4ccccc43)c2)cc1 | 0.558 | -0.0927 (inactive) | -0.0343 | -0.14 | 0.211 | 0.421 | 0.0002 | 1.18 | -0.143 | 1.01 | 0.338 | 1.07 | -0.177 | 0.795 | 1 | -0.169 | -1.29 | 0.143 | 0.327 | -1.96 (inactive)
